This passage reports outcome results from PubChem BioAssay (NCATS).

This is one part of the list. Records with an inconclusive call do not appear. Calls of active or inactive are those of the source. Calls follow the shape of the dose curve; as a rule, active = well fitted inhibition curve with a large enough effect; inconclusive = small, poorly fitted or top-dose-only effect; inactive = no such curve, though single readings can be large or run the other way.

This assay has as its target Endonuclease 4 (Escherichia coli (strain K12)) (UniProt P0A6C1). The assay is described as follows: Counterscreen for APE1 Inhibitors: qHTS Assay for Inhibitors of Endonuclease IV (AID 2565). The conditions noted are these: E. coli Endo IV, fluorogenic AP-site DNA cleavage; series mostly up to 27.1 µM. The source says:
Assay Provider: David M. Wilson, III, National Institute on Aging, NIH
Screening Center PI: Austin, C.P.
Screening Center: NIH Chemical Genomics Center [NCGC]
Escherichia coli endonuclease IV (Endo IV) is the key member of the AP endonuclease superfamily that catalyzes the cleavage of damaged DNA backbone immediately 5' of an AP site. E. coli EndoIV has the same functional activities as human APE1 but has no sequence or structural homology to the human protein. Herein, we utilize E. coli EndoIV to counter screen compound libraries as part of a high-throughput campaign for APE1 inhibitor identification. A concentration-response screen of the LOPAC1280 collection was performed under experimental conditions identical to those used in the APE1 screen.
Inhibition of APE1 activity was screened by utilizing double-stranded short substrate containing tetrahydrofuran (THF) abasic site labeled with rhodamine-type fluorophore (TAMRA) at the 5'-end and with non-fluorescent Black Hole Quencher-2 (BHQ-2) at the opposing 3'-end. An increase in the fluorescence intensity due to incision of the abasic site by APE1 was used to measure the enzyme activity.
Buffer: 50 mM Tris-HCl (pH 7.5) containing 50mM NaCl, 2 mM MgCl2, 1 mM DTT and 0.01% Tween-20.
Buffer in columns 3 and 4 as negative control (no enzyme).
Substrate: 50 nM final concentration of TAMRA/BHQ-2 substrate dispensed throughout the plate.
Enzyme: 2 nM E. coli EndoIV final concentration in columns 1, 2, 5-48. Column 1 is neutral (100% activity).
Control: Pintool transfer of control inhibitor NSC-13755 to column 2 of all assay plates. Two-fold, 16 pt dilution in duplicate to produce final concentrations in the 5.75 uM - 0.175 nM range.
Three uL of enzyme were dispensed to 1536-well Greiner black solid bottom plates. Compounds (23 nL) were transferred via Kalypsys pintool. The plates were incubated for 15 min at room temperature, and then 1 uL of substrate solution was added to start the reaction. The plates were immediately transferred into ViewLux High-throughput CCD imager (Perkin-Elmer) in order to measure the reaction progress in kinetic mode (three reads every 60 seconds) using 525 nm excitation and 598 nm emission fluorescence protocol. The fluorescence intensity difference between the third and the first time points was used to compute reaction progress.
For the compound `Cc1ccc(Cc2cnc(N)s2)o1`, the call was inactive. As to `COc1cc([C@H](Cc2ccccc2)NC(C)=O)oc(=O)c1`, the compound was classed as inactive.

For the compound `O=c1nc2s/c(=C\c3ccco3)c(=O)n2nc1Cc1ccccc1`, the outcome was inactive. In the case of `CC(C)(C)C(=O)OCc1nc(-c2ccc(O)c(O)c2)cs1` it was “inactive”; in that of `Cc1cc(C)c2nc(-c3ccco3)cc(C(=O)O)c2c1`, “inactive”; in that of `N#Cc1ccccc1CN1C(=O)S/C(=C/c2cccn2-c2cccc(C(=O)O)c2)C1=O`, “inactive”.

Turning to `C=CCn1c(=S)[nH]c2scc(-c3ccco3)c2c1=O`, the compound was called inactive. For the compound `Cc1ccc(-c2nc(SCC(=O)Nc3ccccc3OC(F)F)c3c(C)c(C(=O)O)sc3n2)cc1`, the compound was classed as inactive. For the compound `O=C(Cc1ccc(S(=O)(=O)N2CCOCC2)s1)NCCC(c1ccccc1)c1ccccc1`, the compound was classed as inactive. On to `N/C(=N\OC(=O)Nc1ccccc1)c1ccno1`, for which the call was inactive. In the case of `O=C(CN1CCN(S(=O)(=O)/C=C/c2ccccc2)CC1)NC(=O)NCc1ccco1` it was “inactive”.
